From PubChem
Tau fibril ThT: inhibitors of human tau fibril formation, thioflavin T binding | recombinant tau K18 P301L, heparin-induced fibrillization, ThT fluorescence | Potency, µM (top dose mostly 57.4 µM), inactives show top-dose activity, negative = inhibition, usual class: inhibitors | 270,000 tested, 2.1% active | P10636; note: nearly all actives have a fitted effect of over 55% in size
Target sequence (P10636 561-689 P618L limits assumed): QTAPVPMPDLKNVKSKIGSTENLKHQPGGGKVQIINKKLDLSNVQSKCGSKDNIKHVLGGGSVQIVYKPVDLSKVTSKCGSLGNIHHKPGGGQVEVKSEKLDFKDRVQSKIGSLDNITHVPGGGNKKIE
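ThT emission at 510 nm, taken 1 hr after adding 30 uM dye, quantifies aggregates formed when 20 uM heparin acts on human tau K18 P301L for 6 hr at 37 C.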
RORg inh: inhibitors of mouse ROR gamma transcriptional activity; P51450; Drosophila S2 Gal4-RORgamma UAS-luciferase reporter, 20 h; Potency, µM (highest dose often 53.6 µM), without a hit: at the top dose activity change, negative = inhibition, hits mostly inhibitors; 310,000 tested, 5.4% active; AID 2551; note: nearly all actives have a fitted effect of over 60% in size
Target sequence (P51450 whole entry, looked up, the tested form may be a part): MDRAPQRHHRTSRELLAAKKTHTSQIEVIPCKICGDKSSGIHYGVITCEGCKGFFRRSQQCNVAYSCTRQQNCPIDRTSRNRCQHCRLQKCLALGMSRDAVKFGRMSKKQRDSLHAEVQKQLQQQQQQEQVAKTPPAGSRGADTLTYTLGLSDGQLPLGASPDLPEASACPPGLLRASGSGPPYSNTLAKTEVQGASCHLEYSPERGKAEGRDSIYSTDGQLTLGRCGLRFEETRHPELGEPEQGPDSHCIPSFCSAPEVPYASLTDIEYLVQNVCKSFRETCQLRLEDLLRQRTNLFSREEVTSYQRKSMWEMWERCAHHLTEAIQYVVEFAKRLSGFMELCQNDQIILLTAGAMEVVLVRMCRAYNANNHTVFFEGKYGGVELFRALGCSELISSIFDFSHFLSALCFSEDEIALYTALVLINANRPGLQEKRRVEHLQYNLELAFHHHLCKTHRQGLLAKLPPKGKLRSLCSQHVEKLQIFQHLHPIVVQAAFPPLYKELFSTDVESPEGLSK
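Using a luciferase readout, inhibitors were identified by reduced reporter activity in Drosophila cells coexpressing a copper-inducible Gal4–ROR gamma fusion and UAS-driven Photinus luciferase, incubated 20 hr after 700 uM copper sulfate.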
Tau fluor counter: counter-screen for tau fibril formation inhibitors; tau K18 P301L Alexa594 fluorescence, heparin fibrillization; Potency, µM (doses to about 57.7 µM), without a hit: at the highest dose activity change, negative = decrease; 280,000 tested, 0.93% active; AID 1463; note: nearly all actives have a fitted effect of over 55% in size
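Human tau K18 P301L (15 uM unlabeled, 0.24 uM Alexa 594-labeled) in 100 mM sodium acetate pH 7 with 20 uM heparin, 6 hr at 37 C. ThT 30 uM added, 1 hr ambient; Alexa 594 FP and total fluorescence read at 555/632 nm.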
Tau FP inhib: tau fibrillization inhibition (FP); P10636; K18 P301L tau heparin fibrillization, Alexa594 FP, 6 h; Potency, µM (top dose mostly 57.7 µM), without a hit: top-dose activity, negative = inhibition, most hits filed as inhibitors; 280,000 tested, 0.39% active; AID 1468; note: nearly all actives have a fitted effect of over 55% in size
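Human K18 P301L fragment (15 uM unlabeled plus 0.24 uM Alexa 594-labeled) in 100 mM sodium acetate pH 7 with compound, aggregation induced by 20 uM heparin for 6 hr at 37 C. ThT (30 uM) added for 1 hr, then Alexa 594 FP read.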
Gal4-VP16 FLuc: inhibits Gal4-VP16 luciferase reporter, ROR gamma counter-screen; Drosophila S2 Gal4-VP16 UAS-luciferase, luminescence, 20 h; Potency, µM (highest dose often 53.6 µM), for inactives: top-dose activity, negative = inhibition, hits mostly inhibitors; 310,000 tested, 3.5% active;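 note: Gal4-VP16 expression switched on by copper sulfate through the metallothionein promoter; nearly all actives have a fitted effect of over 50% in size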
An asterisk follows results filed as active; ? = inconclusive; . = no result given; ! = a repeat was not active; [ ] = another dose, or the depositor's remark. This is a sample that favours compounds with a hit; in the whole collection about 7.3% have one here. Calls come from the whole dose curve; as a rule, active = well fitted curve in the direction sought with a large enough effect; inconclusive = small, poorly fitted or top-dose-only effect, or another doubt; inactive = no such curve, though single readings can be large; an effect the other way counts as inactive or inconclusive. % is set by controls: 0 for no effect and ±100 for the full control effect; potency is the fitted concentration of half-maximal effect.

SMILES	Tau fibril ThT	RORg inh	Tau fluor counter	Tau FP inhib	Gal4-VP16 FLuc
N/C(Cc1ccc(Cl)cc1)=N\OC(=O)c1ccc2ccccc2c1	0%	-26%	-10%	-6%	20µM*
CC(C)NC(=O)c1ccc2c(=O)n(C3CCCC3)c(=S)[nH]c2c1	3%	0.1µM*	-3%	-19%	?
CCNC(=S)N/N=C/c1ccc(F)cc1	1%	2.2µM*	4%	5%	7.9µM*
Fc1ccccc1COc1ccc(/C=N/NC(=S)NCc2ccccc2)cc1	-8%	0.89µM*	-18%	-3%	1µM*
CCOC(=O)c1c(S(=O)(=O)N2CCC(C(=O)NCc3ccccc3Cl)CC2)c(C)n(C)c1C	15%	.	0%	2%	.
CC(=O)Nc1ccc(SCCN2CCN(C)CCC2=O)cc1	.	2%	.	.	2%
CC(NCc1ccc(F)cc1)C(=O)NC1CCCCC1 (configuration not stated)	32µM*	-13%	-21%	-20%	3%
Cc1cccc(-n2ncc3c2CCCC3NC(=O)C2(C(N)=O)CC2)c1C (configuration not stated)	.	?	.	.	7.9µM*
Cc1ccc(NC(=O)CSc2nnc(-c3ccccc3C)o2)cc1C	-7%	14µM*	-19%	?	?
S=c1nc(-c2cccc(Cl)c2)[nH][nH]1	-2%	13µM*	-2%	-3%	?
CCCOc1ccc(CNC(=O)c2oc3ccc4c(c3c2C)C(=O)CC(C)(CC)O4)cc1 (configuration not stated)	-12%	.	-22%	-4%	.
CC(C)/C=N/Nc1nc2c(c(=O)n(C)c(=O)n2C)n1C	28µM*	-18%	?	?	-1%
COc1ccc(NC(=O)C2CCN(S(=O)(=O)c3ccc(N4CCCC4=O)cc3)CC2)cc1OC	.	-21%	.	.	-12%
CC(=O)N1CCC2(CC1)C/C(=N\NC(=S)Nc1ccccc1F)c1cc(O)ccc1O2	?	13µM*	?	-5%	-5%
C/C(=N\NC(=O)c1ccc2c(c1)OCO2)c1ccco1	-13%	?	1%	7%	?
COc1cc(C2NC(=O)NC(c3ccccc3)=C2C(C)=O)ccc1OCC#N (configuration not stated)	-10%	21%	2%	3%	-13%
O=C1C(c2ccccc2)NC(=S)N1C1CCCCC1 (configuration not stated)	.	-37%	.	.	4%
COc1ccccc1Cn1c(=S)[nH]c2cc(C(=O)N3CCC(C(N)=O)CC3)ccc2c1=O	.	-4%	.	.	3%
Cc1cc(C)c(C(N)=O)c(Nc2cccc3ccccc23)n1	-13%	2.8µM*	-7%	4%	?
Cc1cc(N)n2ncc(-c3ccccc3)c2n1	?	10%	?	4%	1%
CC(=O)N1CCN(C(=S)NCCc2ccccc2)CC1	-13%	22%	-3%	7%	0%
Cc1ccccc1NC(=S)NC(=O)C1CCCCC1	.	4µM*	.	.	?
COC(=O)Sc1nnc(-c2ccc(Br)cc2)o1	-1%	18µM*	-1%	2%	7%
O=[N+]([O-])c1ccc2nc(/C=C/c3ccc(Cl)cc3)[nH]c2c1	13µM*	?	?	-2%	?
CC(=O)Nc1ccc(NC(=O)c2cccc(Oc3ccccc3)c2)cc1	.	1%	.	.	3%
SMILES	Tau fibril ThT	RORg inh	Tau fluor counter	Tau FP inhib	Gal4-VP16 FLuc
O=[N+]([O-])c1ccc2c(c1)N([O-])C1(CCCCC1)[N+]2=O	3.5µM*	-14%	?	11µM*	-6%
O=C(NCc1ccc2c(c1)OCO2)c1cc2c(s1)CSC2	?	3%	-23%	-13%	-10%
COc1ccc(CNC(=S)Nc2ccc(OC)cc2)cc1	1%	10µM*	-3%	2%	?
O=C(Nc1ccc2c(c1)OCO2)C1CC(c2ccccc2O)=NO1 (configuration not stated)	.	1.6µM*	.	.	?
COCCNC(=O)Cn1cc(/C=N/NC(=O)c2ccc(Oc3ccc(O)cc3)cc2)c2ccccc21	?	0%	18µM*[quencher]	16%	-2%
O=C(Nc1ccccc1)c1cn2ccccc2n1	-5%	?	-7%	6%	2.8µM*
NS(=O)(=O)c1ccc(N=Nc2c(=O)[nH]n3c(=O)c4c([nH]c23)CCCC4)cc1	7.9µM*	-18%	-29%	5%	-7%
OCC1CCCN(C(=S)Nc2ccc(Nc3ccccc3)cc2)C1 (configuration not stated)	?	7.1µM*	?	9%	7.9µM*
O=C1CC(c2ccccc2)c2cc(O)ccc2O1 (configuration not stated)	-11%	11µM*	-4%	-5%	-15%
Cc1ccc(-c2nc3ccc(Cl)cc3c(=O)n2O)cc1	.	?	.	.	11µM*
NC(=O)c1ccccc1N/C=C/C(=O)c1ccc(Cl)cc1	-16%	1.4µM*	-18%	-11%	1.6µM*
CCC(=O)c1cn(CC(=O)Nc2cccc(C)c2C)c2ccccc12	.	-6%[1.91 µM]	.	.	16%
CC(=O)Nc1ccc(-c2ccc(NC(C)=O)cc2)cc1	-6%	-14%	2%	12%	1%
O=C(NNc1ncnc2c1cnn2-c1ccc(F)cc1)c1cccs1	-10%	13µM*	-1%	3%	-5%
CCOc1cc(CNc2ccc(O)cc2)cc(Br)c1OCc1ccccc1F	25µM*	?	13µM*[quencher]	?	-70%
NC(=S)N=Nc1c(O)n(CCCl)c2ccc(Br)cc12	?	0.79µM*	-19%	-9%	3.5µM*
CN(C)c1ccc(C(=O)Nc2nnc(-c3ccc(Cl)cc3)o2)cc1	?	0.5µM*	8%	8%	0.5µM*
CCOC(=O)c1cc2c(nc1N)CCCC2	-6%	-15%	-2%	4%	-16%
N#C/C(=C\c1ccc(N2CCCCC2)o1)C(N)=O	?	1%	0%	9%	5%
O=C1C=C(NCc2ccccc2)CCC1	2%	-40%	4%	0%	15%
CC(C)C[C@H](N)c1nnc(S(=O)(=O)Cc2ccc(F)cc2)o1	-1%	0%	-3%	?	14µM*
CC(C)(C)c1ccc(-n2ncc3c2CCCC3NC(=O)CN2CCOC2=O)cc1 (configuration not stated)	.	-3%	.	.	13µM*
CCOC(=O)CN(C(=O)CNC(=O)c1ccco1)C(C(=O)NC1CCCCC1)c1cccnc1 (configuration not stated)	.	-5%	.	.	-2%
CC(=O)N1CC[C@H]2CC(=O)CC[C@@]21C	1%[126 µM]	12%[96.6 µM]	4%[126 µM]	9%[126 µM]	-1%[96.6 µM]
COc1ccc(N/C=C/c2nc(SC)nnc2C)cc1	3.2µM*	-16%	-17%	8%	-9%
CCCOc1ccc(C(=O)CCCC(=O)c2ccc(OCCC)cc2)cc1	.	-36%	.	.	-6%
Cc1cccc(NC(=O)C2CCN(C(=O)NCc3ccccc3)CC2)c1C	.	-1%	.	.	0%
